From PubChem
mcGAS MS inh: mouse cGAS inhibition by mass spec | Q8C6L5 | recombinant mouse cGAS, cGAMP by RapidFire MS | inhibition, % at 12.5 µM | 130,000 tested, 0.18% active;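 active = inhibition of cGAS enzyme activity at or above 60%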;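 also: enzyme stimulated by 45 bp dsDNA with ATP and GTP substrates; cGAMP share of summed cGAMP plus half ATP and half GTP signals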
Target sequence (Q8C6L5 whole entry, looked up): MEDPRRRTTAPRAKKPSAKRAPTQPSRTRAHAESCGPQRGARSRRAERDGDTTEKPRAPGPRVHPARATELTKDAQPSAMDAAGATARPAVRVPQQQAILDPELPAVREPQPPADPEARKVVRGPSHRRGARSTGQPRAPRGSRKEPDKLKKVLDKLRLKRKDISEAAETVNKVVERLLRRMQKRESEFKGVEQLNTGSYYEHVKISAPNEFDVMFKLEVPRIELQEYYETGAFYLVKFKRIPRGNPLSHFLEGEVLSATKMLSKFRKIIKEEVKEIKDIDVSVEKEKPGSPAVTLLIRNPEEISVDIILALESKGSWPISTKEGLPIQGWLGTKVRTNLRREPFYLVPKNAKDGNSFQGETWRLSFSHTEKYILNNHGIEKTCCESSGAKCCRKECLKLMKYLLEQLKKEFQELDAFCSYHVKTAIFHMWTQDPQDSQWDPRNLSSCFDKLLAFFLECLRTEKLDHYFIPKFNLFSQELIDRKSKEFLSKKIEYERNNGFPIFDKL
Of the large screens only hits and unclear results are named; the others gave an inactive call; ! = a repeat was not active. This is one part of a sample in which hits are shown more often than they occur.

Cc1ccccc1NC(=O)CS(=O)(=O)Cc1nnnn1-c1ccccc1	none
O=C(c1cccc2ccccc12)c1nc2c(n1O)CCCC2	none
CCC(C)(C)c1ccc(Oc2ccc(NS(=O)(=O)C3CCN(C(C)=O)CC3)cc2)cc1	none
CC[n+]1c2ccccc2cc2ccccc21	none
Cc1ccc2c(c1)c(CNC(=O)c1ccccc1C1CCNC1)nn2C (stereo not drawn)	none
CSc1c(C#N)c(SCC(=O)c2cc3ccccc3oc2=O)[nH]c(=O)c1C#N	mcGAS MS inh 94
O=C1CCC(C(=O)N2CCCCO2)CN1CCc1ccccn1 (stereo not drawn)	none
CC(C)N(CC1CCC(=O)N1)C(=O)c1ccc2nc(Cc3cccc(Cl)c3)oc2c1 (stereo not drawn)	none
Cc1cc(CC(C)NC(=O)CCn2c(C)cc3ccccc32)n[nH]1 (stereo not drawn)	none
O=C1Nc2ccc(Br)cc2/C1=c1/sc2n(c1=O)CCN=2	mcGAS MS inh 81
CCOc1ccc(C(=O)c2nc3c(n2O)CCCCC3)cc1OCC	none
CC(CC#N)Sc1ccccc1NC(=O)C1CC(=O)N(CC2CC2)C1 (stereo not drawn)	mcGAS MS inh 66
c1nc(Nc2ccc3c(c2)OCCCO3)c2c3c(sc2n1)CCCCC3	none
CCn1c(C2CCCNC2)nn(Cc2cc(OC)ccn2)c1=O (stereo not drawn)	mcGAS MS inh 61!
COC1C=CCC(c2ccc([N+](=O)[O-])cc2)C1(C#N)C#N (stereo not drawn)	none
COc1ccc(C(C)C)cc1-c1cnc(NC(C)=O)cn1	none
CCN1CC(C(=O)Nc2ccccc2C(C)C)CC1=O (stereo not drawn)	none
NS(=O)(=O)c1cccc(S(=O)(=O)NCCc2cccc(F)c2)c1	none
COc1ccc(OC)c(CNCc2c(C)nc3ccccn23)c1	none
Cc1ccc2c(c1)c(CNC(=O)C1CNCC(=O)N1)nn2C (stereo not drawn)	mcGAS MS inh 64
N=C1/C(=C/c2cccs2)C(=O)N=C2SC(c3ccccc3)=NN12	none
COc1cccc(C=CC(=O)c2ccc(Cl)c(Cl)c2)c1OC	none
COc1coc(C(=O)Nc2nc3ccccc3s2)cc1=O	none
CN(C)c1nc(N)nc(/C(C#N)=C/c2ccccc2OC(F)(F)F)n1	none
CC(NC(=O)Cn1ccsc1=O)c1ccc2ccccc2c1 (stereo not drawn)	none
O=C1OC(/C=C/c2cccc(Cl)c2Cl)=NC/1=C\c1ccc([N+](=O)[O-])cc1	mcGAS MS inh 71
CCCCn1c(SC(C)c2nnc(CC)o2)nc(C)c1C (stereo not drawn)	none
COc1ccc(CCNC(=O)c2cc3ccccc3oc2=O)cc1OC	none
O=C(COc1ccc(Cl)c2ccccc12)NCC(F)(F)F	none
O=S(=O)(O)CC(S)CS (stereo not drawn)	mcGAS MS inh 87
Cc1cc(-c2ccc(NN=C3C=Cc4c(S(=O)(=O)O)cc(S(=O)(=O)O)c(N)c4C3=O)c(C)c2)ccc1NN=C1C=Cc2c(S(=O)(=O)O)cc(S(=O)(=O)O)c(N)c2C1=O	mcGAS MS inh 95
Oc1cccc(CCC2CCCCN2Cc2nc(-c3ccccc3)no2)c1 (stereo not drawn)	none
COc1ccc(C2c3sc(=O)[nH]c3SC3C(=O)NC(=O)C32)cc1 (stereo not drawn)	none
O=C(Nc1ccc2scnc2c1)C1CC(=O)N(CC2CC2)C1 (stereo not drawn)	none
COc1ccc(Cn2cccc(C)c2=O)c(Cl)c1	none
C/C(=N/OC(=O)c1ccccc1C)c1ccc(Cl)cc1Cl	none
COCCN(Cc1ccco1)C(=O)CNc1ccccc1Cl	none
O=c1c(-c2ccccc2)coc2cc(O)cc(O)c12	mcGAS MS inh 86
COc1ccc2cc(CN(C)[C@H]3COC[C@@H]3O)c(=O)[nH]c2c1	none
O=c1[nH]c2c(c3ccccc13)C(c1ccccc1)N1C=CN=CC1=N2 (stereo not drawn)	none
CC(Cn1cncn1)NCc1cn(C)nc1-c1ccc(C2CCCCC2)cc1 (stereo not drawn)	none
CC(=O)N1CCOC(CNC(=O)c2ccc(Oc3ccccc3)o2)C1 (stereo not drawn)	none
Cc1cc(C)c2c(=O)c(-c3nc(-c4ccccc4)c(C)[nH]3)coc2c1	none
CCOC(=O)c1cccc2c1-c1ccccc1/C2=N/O	none
CC(C)C(CO)N(Cc1ccccc1)C(=O)Nc1cnn(C)c1 (stereo not drawn)	none
O=C1NC2(CCOc3ccccc32)C(=O)N1CCN1C(=O)c2ccccc2C1=O (stereo not drawn)	none
CN1CCN(C2=NC(C(=O)Nc3ccccc3)CC(=O)N2)CC1 (stereo not drawn)	mcGAS MS inh 70
NC(=O)C1=CN2CCN(Cc3ccccc3)C(=O)N=C2O1	none
Cn1c(=O)c2[nH]c(/C=N\NC(N)=S)nc2n(C)c1=O	none
COc1ccc(CNCc2ccccc2Cn2cccn2)c(Cl)c1	mcGAS MS inh 83
COc1ccc(C=Cc2sc3ccccc3[n+]2CCCS(=O)(=O)O)cc1OCc1ccccc1	none
CSCC(CCO)Nc1cccc(F)n1 (stereo not drawn)	none
